Not all results are given here.
aSyn 5UTR act – Activators via SNCA 5'UTR binding, MLPCN | alpha-synuclein 5'UTR reporter, activators screen | activity score, % (tested at 7.5 µM), hits read low | 300,000 compounds, 7.1% hits; in the data active = activity score below about -60%
The depositor's hits bear a star.

SMILES	aSyn 5UTR act
Cc1nc2ncccn2c1-c1csc(Nc2ccc(O)cc2)n1	-67*
COc1ccc(-n2ncc3c(N(C)C4CCCCC4)ncnc32)cc1	94
CCc1cccc2c(C(=O)COC(=O)c3ccc(O)cc3)c[nH]c12	-109*
CS(=O)(=O)c1ccc2nc(NC(=O)Nc3cccc(Cl)c3)sc2c1	-85*
COCCCN(C(C)=O)c1nc(-c2ccc(OC)cc2)cs1	-105*
O=C(NC1CCCCC1)c1ccc(-c2cccc([N+](=O)[O-])c2)o1	-127*
CCn1c2ccccc2c2cc(NC(=O)CN(C)CC(=O)Nc3ccc(N4CCOCC4)cc3)ccc21	-143*
O=[N+]([O-])c1ccc(O)c(NC(=S)Nc2ccccc2)c1	-157*
CC(C)(O)c1cc(=O)sc2nc3ccccc3n12	-103*
O=C(Nc1ccc(Cn2cccn2)cc1)c1ccc(COc2ccccc2Br)cc1	-107*
O=C(Nc1ccc2ncccc2c1)c1cc(Cl)ccc1Cl	-80*
C=CCNC(=O)c1ccc2c3n(nc2c1)-c1ccc(Cl)cc1CO3	-127*
Cc1[nH]nc2c1C(c1ccc(-c3ccc(Cl)cc3)o1)C(C#N)=C(N)O2 (stereo unspecified)	-63*
O=C(O)c1cccc(S(=O)(=O)Nc2ccccc2C(=O)NCCc2ccccc2)c1	-64*
O=[N+]([O-])c1ccccc1N/N=C\c1ccccc1F	-165*
Cc1cccn2cc(COc3cccc([N+](=O)[O-])c3)nc12	-65*
CCN1CCN(C(=O)/C=C/c2c(F)cccc2Cl)CC1	-90*
CC(=O)Nc1ccc(NC(=O)c2sc3nc4n(c(=O)c3c2C)CCCCC4)cc1	76
CCc1ccc2c(c1)[C@]1(C(=O)N2)[C@@H]2C(=O)N(Cc3ccccc3)C(=O)[C@@H]2[C@@H]2CCCN21	-78*
O=C(Nc1ccc2cn[nH]c2c1)c1ccccc1F	-224*
CN(C(=O)c1ccco1)c1nnc(C23CC4CC(CC(C4)C2)C3)s1	-144*
Cc1cc(=O)oc2cc(NC(=O)c3cc4ccccc4o3)ccc12	-94*
Nc1c(C(=O)Nc2ccccc2F)sc2nc(-c3ccco3)ccc12	-118*
Cc1cc(Cl)cc2sc(NC(=O)c3ccco3)nc12	-123*
Nc1ccc2nc(-c3ccccn3)[nH]c2c1	-161*
SMILES	aSyn 5UTR act
O=C(CSCc1c(F)cccc1F)Nc1ccccc1	-116*
CN(c1nc(-c2ccc(Br)cc2)cs1)C1CCS(=O)(=O)C1 (stereo unspecified)	-112*
Cc1ccccc1CN1CCN(c2nc3ccccc3s2)CC1	-146*
Nc1nc(COc2ccccc2)cs1	-67*
Cn1c(=NC(=O)c2ccco2)sc2ccccc21	-126*
Cc1ccc(-c2csc(NC(=O)CSc3nc4ccccc4o3)n2)cc1	-94*
Cc1ccc(C(=O)Nc2ccc(Cl)cc2C(F)(F)F)c(Cl)c1	-101*
CCOC(=O)C(C#N)c1ccccn1 (stereo unspecified)	-70*
CCc1nnc(NC(=O)CSc2ccc(-c3ccc(C)cc3)nn2)s1	-70*
CCCCNC(=S)N/N=C/c1cccc(OCC)c1O	-73*
Cc1ccc(CSc2nc3ccncc3[nH]2)cc1	73
O=c1c2sccc2nc(SCc2cc(=O)n3cc(Br)ccc3n2)n1Cc1ccccn1	-90*
COc1ccc(OCCC(=O)N2CCCCC2)cc1	-63*
O=C(NCC(O)c1ccccc1)c1cccs1 (stereo unspecified)	-136*
COc1ccc(CC(=O)Nc2ccc(C(C)=O)cc2)cc1	-86*
Nc1nc(SCc2ccccc2)[nH]c(=O)c1-c1ccccc1	-99*
O=C(Nc1ccc(S(=O)(=O)N2CCOCC2)cc1)c1ccc([N+](=O)[O-])o1	-120*
COC(=O)Nc1nc(-c2ccccc2)c(C(=O)c2ccccc2)s1	100
CN(C)S(=O)(=O)c1ccc(C(=O)NCCSc2ccccc2)cc1	-115*
Cn1cccc1C(=O)NNC(=O)COc1ccccc1F	-87*
CCCOC1CCCN(C(=O)c2cc(COc3ccc(F)c(F)c3)on2)C1 (stereo unspecified)	-118*
c1ccc(CN2CCN(C3=Nc4cccc5cccc3c45)CC2)cc1	-101*
O=C(Nc1cccc([N+](=O)[O-])c1)Nc1cccs1	-110*
Cc1cc(O)ccc1N/C=C/c1onc(C)c1[N+](=O)[O-]	-110*
CC(Cc1ccccc1)C(=O)Nc1ccc(Br)cc1 (stereo unspecified)	-81*
SMILES	aSyn 5UTR act
NC(=O)c1c(NC(=O)c2cccnc2)sc2c1CCCC2	-221*
Cc1[nH]n(C(N)=S)c(=O)c1N=Nc1ccc(Br)cc1	-90*
Cc1cc(NC(=O)CSc2ccc(-c3nc4cc(C)c(C)cc4[nH]3)cn2)no1	-100*
O=C(Nc1ccccc1N1CCCCC1)c1ccc(-c2ccc(Cl)cc2)o1	99
COc1ccc(N/C=C2/Sc3ccccc3NC2=O)cc1	-148*
CC(=O)c1cccc(NC(=O)c2ccc3c(Cl)c4c(nc3c2)CCCC4)c1	-83*
CC(CNC(=O)c1ccccc1Cl)c1ccccc1 (stereo unspecified)	-111*
c1ccc(-n2ncc3c(NCc4cccnc4)ncnc32)cc1	-114*
CC(=O)Nc1sc(C)c(C)c1C(=O)OCC(=O)N(CC(C)C)c1c(N)n(Cc2ccccc2)c(=O)[nH]c1=O	77
CCN(CC)c1ccc(/C=C2/SC(=O)N(C(C)C)C2=O)o1	-175*
C/C(=N\Nc1ccc([N+](=O)[O-])cc1)c1cccc(N)c1	-199*
CCCN1CCC(=O)N(CCSc2ccc(C)cc2)CC1	-79*
COc1ccc(/C=C/C(=O)NC2=NCCS2)cc1OC	-148*
Nc1nc(-c2cc3ccccc3o2)cs1	-132*
Cc1cc(C(=O)COC(=O)c2ccccc2O)c(C)n1Cc1cccs1	93
O=C1CCCCCN1Cc1nnc(SCc2nc3ccccc3s2)n1-c1ccccn1	-109*
O=[N+]([O-])c1ccc(C2=Nc3cc(Cl)ccc3OC2)cc1	-149*
Cc1ccc2sc(-c3ccc(NC(=O)c4cc(-n5cnnc5)ccc4Cl)cc3)nc2c1	-153*
O=C(NCc1ccccc1)c1cccc(COc2ccc(Cl)cc2)c1	-162*
Cc1ccc(-n2nnc(-c3nccs3)n2)cc1	95
c1ccc(-n2ncc3c(NCc4ccco4)ncnc32)cc1	-252*
C/C(=N\NC(=O)c1ccncc1)c1cccc(NC(=O)c2ccc(C(C)(C)C)cc2)c1	-123*
CC(C)Nc1ccc(Nc2ccnc3cc4ccccc4cc23)cc1	99
Cc1ccc(Nc2nc(-c3c(C)nc4ncccn34)cs2)cc1	84
c1cc2c(cnc3cscc32)s1	-69*
SMILES	aSyn 5UTR act
CC1CCN(c2nc3ccc(C(=O)N4CCN(Cc5ccccc5)CC4)cc3s2)CC1	-137*
Cc1csc(=NC(=O)c2ccccc2)n1C	-126*
O=C(NC1CCCCC1)c1cc(-c2ccccc2O)on1	-145*
O=C(NC(=O)N1CCN(c2ccccc2)CC1)c1ccc(Cl)cc1	-66*
CCN(c1ccccc1)S(=O)(=O)c1ccc(C(=O)Nc2nnc(C3CC3)o2)cc1	71
O=C(Nc1ccc(SC(F)F)cc1)c1ccc2nccnc2c1	-218*
CCOc1ccc(CNc2nc3ccccc3n2C)cc1	-125*
N#C/C(=C\c1ccc(-c2nc3ccccc3s2)o1)C(N)=O	-71*
Cc1ccc(NC(=O)c2ccc(CSc3nnc(C)s3)cc2)cc1	-75*
Cc1ccc(C(=O)C[n+]2ccc(Cc3ccccc3)cc2)cc1	61
COc1cccc(C2CC(=O)Nc3cc4c(cc32)CCC4)c1 (stereo unspecified)	84
CCOC(=O)c1nn(-c2ccc(Cl)cc2)cc1O	-124*
CNC(=O)COC(=O)c1ccc(-c2nc3ccccc3s2)s1	-161*
O=C(N/N=C/c1c(O)ccc2ccccc12)c1cccc(C(F)(F)F)c1	111
COc1ccccc1CC(=O)Nc1nc(-c2ccc(F)c(F)c2)cs1	-83*

Source: PubChem
